This is an account of results in PubChem BioAssay (EPA / NIEHS).

Some compounds were tested as several samples or in several runs, with calls that do not always agree. Active and inactive are the calls of the source. The calls were made as follows: active = hit-call score of the fitted dose curve at least 0.9, where 1 is the maximum; inactive = score below 0.9.

Read-out in the assay: Monocyte Chemoattractant Protein-1 (MCP1), CCL2 (gene 6347)
As to the kind of experiment: BSK_4H_MCP1: BioMAP Diversity Plus: 4H Assay for Monocyte Chemoattractant Protein-1 (MCP1) Biomarker Activity (AID 2283018). Conditions: primary human endothelial cells (HUVEC); actives raise or lower the signal. On the procedure: BSK_4H is a cell-based, multiplexed-readout assay that uses umbilical vein endothelium, a human vascular primary cell, with measurements taken at 24 hours after chemical dosing in a 96-well plate.BSK_4H_MCP1 is an assay component measured in the BSK_4H assay. It measures MCP-1 antibody related to regulation of gene expression using ELISA technology.Data from the assay component BSK_4H_MCP1 was analyzed into 1 assay endpoint. This assay endpoint, BSK_4H_MCP1, was analyzed with bidirectional fitting relative to DMSO as the negative control and baseline of activity. Using a type of binding reporter, gain or loss-of-signal activity can be used to understand changes in the signaling as they relate to the gene CCL2. Furthermore, this assay endpoint can be referred to as a primary readout, because this assay has produced multiple assay endpoints where this one serves a signaling function. To generalize the intended target to other relatable targets, this assay endpoint is annotated to the cytokine intended target family, where the subfamily is chemotactic factor.
The levels of cell surface (or secreted, indicated by the prefix "s") biomarker endpoints were measured by ELISA. Overt cytotoxicity to cells in confluent adherent cultures (all systems other than the BT system) was assessed by measuring total protein levels using sulforhodamine B (SRB) staining in parallel cultures at the time of biomarker measurements, indicated as SRB endpoints. For proliferation assays for adherent cell types, individual cell types are cultured at sub-confluence and relative cell numbers quantified by SRB staining at time points optimized for each system (48 h: 3C and CASM3C systems; 72 h: BT and HDF3CGF systems; 96 h: SAg system). SRB was performed by staining cells with 0.1% SRB after fixation with 10% TCA and reading wells at 560 nm.Viability and proliferation of PBMC (T cells) was quantified by Alamar Blue reduction for the SAg and BT systems. For PBMC viability (referred to as PBMC Cytotoxicity within the assay endpoint names), cells were plated (75,000/well in a 96-well plate) and then chemical samples added for 1 h before addition of activators, SEB and TSST-1 (20 ng/mL final concentration each). Cells were incubated for 90 h. Then, Alamar Blue (20 uL/well) (Invitrogen, Cat DAL1100) was added for 6 h, and the plates were read with a fluorescence microplate reader at 546/580 nm (excitation/emission). For PBMC proliferation, cells were plated and activated as above but incubated for only 16 h prior to addition of Alamar Blue. Plates were read after 6 h.
For `CN(C)C(=O)Nc1ccc(Oc2ccc(Cl)cc2)cc1`, the AC50 is 12.1 µM (active).

Take `CCOC(=O)C(C#N)=C(c1ccccc1)c1ccccc1`: the AC50 is 1 µM (active) and the result was inactive.

Regarding `COc1ccc(CCN2CCC(Nc3nc4ccccc4n3Cc3ccc(F)cc3)CC2)cc1`, the AC50 was 0.992 µM (active).

Turning to `CN(c1nccc(=O)[nH]1)C1CCN(c2nc3ccccc3n2Cc2ccc(F)cc2)CC1`, the result was inactive.

Turning to `CC1(C)C2=CCCC(C)(C)[C@]23CC[C@H]1C3`, the result was inactive.

For the compound `Oc1c(Cl)cc(Cl)c(Cl)c1Cc1c(O)c(Cl)cc(Cl)c1Cl`, the AC50 was 1.31 µM (active).

Consider `CC1(C)CCC[C@]2(C)[C@H]3CCO[C@]3(C)CC[C@@H]12`, for which the result was inactive.

With `c1ccc(CCc2ccccc2)cc1`, the AC50 was 32.1 µM (active).

With `CC(C)(N=C=O)c1cccc(C(C)(C)N=C=O)c1`, the result was inactive.

Regarding `O=C(Nc1ccc2c(O)c(N=Nc3ccc(N=Nc4ccc(S(=O)(=O)O)cc4)cc3)c(S(=O)(=O)O)cc2c1)c1ccccc1`, the outcome was inactive.

For the compound `CC(=O)Nc1ccc(C(=O)CCl)cc1`, the AC50 was 9.64 µM (active).

`CCCCCC(C=O)=Cc1ccccc1`: the half-maximal activity concentration (AC50) was 27.8 µM (active).

Take `IC(I)I`: the result was inactive.

Take `COc1ccc(OC)c(N=Nc2c(O)ccc3ccccc23)c1`: the outcome was inactive.

On to `c1ccc(Oc2ccccc2)cc1`, for which the AC50 was 32.9 µM (active).

Consider `C=C(C)[C@H]1CC=C(C)C(=O)C1`, for which the result was inactive.

In the case of `CC(C)(C)CC(C)(C)c1ccc(OCCOCC[N+](C)(C)Cc2ccccc2)cc1`, the AC50 is 3.9 µM (active).

In the case of `CC(=O)c1c(C)c([N+](=O)[O-])c(C(C)(C)C)c([N+](=O)[O-])c1C`, the result was inactive.

Regarding `CCCCCCC(CO)CCCC` (stereo not given), the result was inactive.

For `CS(=O)(=O)OCCCCOS(C)(=O)=O`, the result was inactive.

For the compound `C=CC(C)(O)CCC=C(C)C` (stereo not given), the outcome was inactive.

With `O=C1c2ccccc2C(=O)c2c(O)ccc(O)c21`, the result was inactive.

For the compound `C[C@@H]1CCN(C(=O)[C@H](CCCN=C(N)N)NS(=O)(=O)c2cccc3c2NC[C@H](C)C3)[C@@H](C(=O)O)C1`, the result was inactive.

Turning to `CSCCC=O`, the outcome was inactive.

`O=C1OC2(c3ccccc31)c1ccc(O)c(Br)c1Oc1c2ccc(O)c1Br`: the AC50 was 25.4 µM (active).

Turning to `CC(C=O)Cc1ccc(C(C)(C)C)cc1` (stereo not given), the AC50 was 20 µM (active).

Consider `O=CN1CCOCC1`, for which the outcome was inactive.

Regarding `CCCCOC(=O)CCCCCCCC(=O)OCCCC`, the result was inactive.

As to `COc1cc(Cl)c(OC)cc1N`, the outcome was inactive.

On to `O=C1OC[C@H](Cc2cccc(O)c2)[C@H]1Cc1cccc(O)c1`, for which the outcome was inactive.

Regarding `C=C(C)C(=O)OCC(CC)(COC(=O)C(=C)C)COC(=O)C(=C)C`, the outcome was inactive.

Regarding `CCC(C)c1cc([N+](=O)[O-])cc([N+](=O)[O-])c1OC(=O)OC(C)C` (stereo not given), the AC50 was 5.06 µM (active).

With `C1=CC2C3C=CC(C3)C2C1` (stereo not given), the outcome was inactive.

Consider `CC=Cc1ccc(OCC)c(O)c1`, for which the result was inactive.

For `C=C(C)C(=O)OCCOCCOCCOC(=O)C(=C)C`, the outcome was inactive.

Turning to `C=C(C)C(=O)OCCOCCOCCOCCOC(=O)C(=C)C`, the outcome was inactive.

Regarding `CCCCN(CCCC)C(=O)N(CCCC)CCCC`, the half-maximal activity concentration (AC50) is 6.41 µM (active).

Take `c1ccc2cc(Nc3ccc(Nc4ccc5ccccc5c4)cc3)ccc2c1`: the outcome was inactive.

Turning to `CC(CN=Cc1ccccc1O)N=Cc1ccccc1O` (stereo not given), the outcome was inactive.

Usually AC50 stands for the midpoint of the concentration-response curve, whichever way the signal moves.
